Laboratory results taken from the OligoGym collection.

target: P2RX3; assay: pooled miR-30 sensor sort-seq; sequence = guide strand; details: shRNA
Also: reference of the scale not given here.

| Sequence | sensor-assay potency score (higher = more potent) |
| --- | --- |
| TTCACAACCACCGACTTGGTGG | -0.566 |
| TTTCTCAGAAACGCTGTCGAGC | -0.254 |
| TATACCAGCACGTCGAAGCGGA | -0.313 |
| TTGAGCAGGATGATGTCACAGA | 0.136 |
| TTCAGTAACAATCATCTTGGTG | -0.0732 |
| TACCTGGTAAGCCTTCTCGTGC | -1.6 |

target: P2RY12; assay: as above; details: shRNA

| Sequence | sensor-assay potency score (higher = more potent) |
| --- | --- |
| TTCTTGTCTCTCGGCTGCCTGT | -1.33 |
| ATTTGGGTCACCACCATCCTGT | -0.843 |
| TTATTAACTTAGTTGCTTCTTC | 0.717 |
| TAATATTTTTACTTAGCGCTTT | 0.117 |
| TAATTTACTATTTCATGCCAGA | -0.703 |
| TTGACGTTCACCTTTTTCCTGG | 0.386 |
| TTAACCACAGAGTGCTCTCTTT | -0.668 |
| TTATTATTAACTTAGTTGCTTC | -0.642 |
| TTCACATTCTTGTCTCTCGGCT | -0.666 |
| TTAACTTAGTTGCTTCTTCGTC | -0.236 |
| TAAAGTTTGATTTACTCCGGAT | -0.511 |
| TTTCATGCCAGACTAGACCGAA | -0.342 |

target: P2RY4; assay: as above; details: shRNA

| Sequence | sensor-assay potency score (higher = more potent) |
| --- | --- |
| AGTAGAGCAGCTACTGTCCTGG | -1.37 |
| TAGCGGTGCACGCTGATGCAGG | -1.24 |
| TAGGAGTAGAGCAGCTACTGTC | -0.823 |
| TAGAGCACAGGATCCAGGCAGC | -0.928 |
| TAGCAAACAAGAGTGACCAGGC | 0.861 |
| TTCCAATAGAAAAGAAAGCGGA | -0.289 |
| AAGACGACTGTGCAGAGCCTGG | -1.35 |
| TTGAAATCCTCATCAAACCAAC | -1.03 |
| TTGACAATGTTCAGTACTCGGC | -0.264 |
| TGAACTTGAAATCCTCATCAAA | -1.05 |
| TAGAGCAGCTACTGTCCTGGGG | 0.0671 |
| ATAGCAAACAAGAGTGACCAGG | -0.888 |

target: P2RY6; assay: as above; details: shRNA

| Sequence | sensor-assay potency score (higher = more potent) |
| --- | --- |
| TTTCTGTAGGAGCTCATGTGGT | -1.02 |
| TCGCGGTAGACACAGGTGGTGG | -1.81 |
| TTTAGGGTGTACACGGCCGTGC | -0.557 |
| TAGCGCTGGAAGCTGATGCAGG | -0.775 |
| TTCTGTAGGAGCTCATGTGGTC | -0.257 |
| TTGGCATAGAAGAGGAAGCGGA | -1 |
| TTGGTGAGCTTCTGGGTCCTGT | -0.191 |
| TTCTCGCGGTAGACACAGGTGG | -0.894 |
| AGTTGCTTGAAGTTCTCGCGGT | -0.308 |
| TTGGGCATAGTTGTAGATGAGC | -1.06 |
